Source: PubChem BioAssay (NCI)
About 79,000 compounds went through this panel and 15% of them were active in at least one assay; those are over-represented in the sample as a whole. A number with no mark means an inactive call. Activity calls are given as the source filed them. Rule as the data show it: active = growth inhibition above about 70%; inactive = the rest.

How the values were obtained:
[1] = NCI Yeast Anticancer Drug Screen. Data for the rad50 strain (AID 155);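 also: 0% = growth of vehicle-only cultures of the same strain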; settings: S. cerevisiae rad50 strain growth inhibition, active compounds read high; at 50.0 µM unless noted
Method in brief: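 Genetically altered yeast (DNA repair pathway); compound treatment; growth inhibition vs vehicle ctrl.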

[2] = NCI Yeast Anticancer Drug Screen. Data for the mec2-1 strain (AID 157); settings: S. cerevisiae mec2-1 strain, active compounds read high; at 50.0 µM unless noted
Method in brief: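 Vehicle-treated cultures served as reference for growth inhibition of compound-exposed mec2-1 yeast.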

[3] = NCI Yeast Anticancer Drug Screen. Data for the sgs1 mgt1 strain (AID 161);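 also: 0% = growth of cultures given vehicle only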; settings: S. cerevisiae sgs1 mgt1 strain, active compounds read high; at 50.0 µM unless noted
Method in brief: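 Inhibition of yeast growth, normalised to vehicle-treated controls, is reported for a strain bearing genetic alterations in DNA damage repair.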

[4] = NCI Yeast Anticancer Drug Screen. Data for the cln2 rad14 strain (AID 165);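 also: 0% = growth equal to vehicle treated cultures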; settings: S. cerevisiae cln2 rad14 strain, active compounds read high; at 50.0 µM unless noted
Method in brief: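 Each compound was tested on cln2 rad14 yeast. Inhibition of growth was calculated against vehicle-exposed controls.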

[5] = NCI Yeast Anticancer Drug Screen. Data for the bub3 strain (AID 167); settings: S. cerevisiae bub3 mutant strain, active compounds read high; at 50.0 µM unless noted
Method in brief: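 Yeast carrying a defined mutation is treated with each compound, and growth is compared with that of vehicle-exposed cells to give inhibition.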

[6] = NCI Yeast Anticancer Drug Screen. Data for the mlh1 rad18 strain (AID 175); settings: S. cerevisiae mlh1 rad18 strain growth inhibition, active compounds read high; at 50.0 µM unless noted
Method in brief: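 Vehicle-treated cultures served as the reference for growth inhibition in a yeast strain carrying DNA damage repair alterations exposed to each compound.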

SMILES	growth inhibition [1]	growth inhibition [2]	growth inhibition [3]	growth inhibition [4]	growth inhibition [5]	growth inhibition [6]
CCCCCCCCCCCCC	-36.4%	-45.8%	-18.2%	3.7%	-50%	-20.9%
C=Nc1ccc(Nc2ccccc2)cc1	5.7%	-5.2%	-2.4%	-3.25%	-1.6%	3.3%
CN(C)c1ccc(C(c2ccc(N(C)C)cc2)c2ccc([N+](=O)[O-])cc2)cc1	-3.75%	-35.7%	-48.3%	8.3%	39%	-16.8%
Cc1ccc2c(N=Nc3ccc(C(=N)N)cc3)ccc(O)c2n1	99.3% (active)	99.4% (active)	99.5% (active)	98.2% (active)	99.2% (active)	99.2% (active)
O=C1N=CN=C2C=CC(Cl)=C(I)C12 (centres undefined)	0.85%	16.1%	19.5%	5.35%	29.9%	4.15%
O=C(Nc1ccccn1)c1ccccc1Cl	1.1%	3.1%	-9.5%	4.2%	-5.9%	19.3%
CCOC(=O)c1cc(/C=C/C(C)=C/C(=O)OC)n(C)c1C	74.5% (active)	56%	79.5% (active)	34.5%	80.2% (active)	58.5%
Cc1ccc(C)c(NC(=O)c2cccc(C(=O)Nc3cc(C)ccc3C)c2)c1	-13.1%	0.45%	-4.3%	8.05%	7.95%	7%
COc1ccccc1OC(=O)c1ccc(Cl)cc1	2.2%	-17.6%	18.7%	-63.9%	1.35%	0.75%
OC(CN1CCCC1)c1ccccc1 (centres undefined)	-1.8%	-11.2%	15.9%	28.6%	-0.25%	-30.6%
C=C1CC(C)(COc2ccc3ccc(=O)oc3c2)OC1=O (centres undefined)	24.4%	15.4%	49%	37.5%	17.6%	41%
OCC#CC#CCO	-3.7%	-7.45%	8.75%	-1.05%	-15.8%	-1.45%
NC(=O)C1CC2(c3ccccn3)c3ccccc3C1c1ccccc12 (centres undefined)	-0.1%	7.6%	10.4%	4.2%	-22.1%	-6.1%
O=c1oc(-c2ccc([N+](=O)[O-])cc2Cl)nc2ccccc12	13.2%	23.4%	31.1%	2%	38.6%	29.9%
O=C(Cc1ccccc1)C(c1ccccc1)C(c1ccccc1)c1ccccc1 (centres undefined)	-12.8%	-11.8%	5.25%	13.6%	-2.25%	-1.25%
CN(C)CCN1CC2Cc3ccccc3C1c1ccccc12 (centres undefined)	24.1%	-6.5%	-3.5%	28.9%	43.4%	9.1%
CC/C(CC(=O)CCC(=O)Nc1ccc(C)c(C)c1)=N\NC(=O)c1cc2ccccc2cc1O	45.2%	22.9%	-13.4%	-5.2%	44.6%	34.4%
CNS(=O)(=O)c1ccc(C)c(C)c1	-0.5%	-13.9%	4.4%	-10.7%	23.1%	12.7%
O=C(/C=C/c1ccc(OCC(=O)N2CCN(c3ccccc3)CC2)cc1)c1ccccc1	13%	16%	35.6%	-5.95%	16.7%	10.7%
